We go through 20 compounds from PubChem BioAssay (NCI).

Assay [1] can be described thus: NCI Yeast Anticancer Drug Screen. Data for the rad50 strain (AID 155).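 Note: 0% = growth of vehicle-only cultures of the same strain.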 The note with it: S. cerevisiae rad50 strain growth inhibition; at 50.0 µM; active compounds read high. In outline: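 Growth of the mutant yeast was measured after compound exposure and referenced to vehicle-treated cultures.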
The nature of assay [2]: NCI Yeast Anticancer Drug Screen. Data for the mec2-1 strain (AID 157). The note with it: S. cerevisiae mec2-1 strain, at 50.0 µM, active compounds read high. Summed up:
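Test agents were screened against the mec2-1 yeast strain, with defined DNA repair or cell cycle alteration. Growth was scored as inhibition against vehicle-only controls.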

Assay [3] in a line: NCI Yeast Anticancer Drug Screen. Data for the sgs1 mgt1 strain (AID 161).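 Note: 0% = growth of cultures given vehicle only.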 The note with it: S. cerevisiae sgs1 mgt1 strain, at 50.0 µM, active compounds read high. Summed up: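 Mutant yeast exposed to compound; growth scored against vehicle-only wells.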
The nature of assay [4]: NCI Yeast Anticancer Drug Screen. Data for the cln2 rad14 strain (AID 165).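 Note: 0% = growth equal to vehicle treated cultures.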 The note with it: S. cerevisiae cln2 rad14 strain, at 50.0 µM, active compounds read high. In outline:
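Growth of compound-exposed yeast (cln2 rad14 genotype) measured and expressed as inhibition relative to vehicle.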

A short description of assay [5]: NCI Yeast Anticancer Drug Screen. Data for the bub3 strain (AID 167). The note with it: S. cerevisiae bub3 mutant strain, at 50.0 µM, active compounds read high. Summed up:
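Whole-cell yeast assay. The mutant strain was incubated with compounds, and growth inhibition was determined by comparison with vehicle-treated cells.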

Assay [6] in a line: NCI Yeast Anticancer Drug Screen. Data for the mlh1 rad18 strain (AID 175). Particulars: S. cerevisiae mlh1 rad18 strain growth inhibition; at 50.0 µM; active compounds read high. Summed up:
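In this whole-cell yeast screen, a strain with altered DNA damage repair is challenged with compound, and its growth is measured against matched vehicle-treated controls.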

Compounds without any hit were thinned out: in the full panel of roughly 79,000, 15% have a hit. A number with no mark means an inactive call. Calls of active or inactive are those of the source. Cut-off read from the data, not from the text of the source: active = growth inhibition above about 70%; inactive = the rest.

For `O=C(O)CCCCCCCCCCS(=O)(=O)CCO`, the growth inhibition in assay [1] is 5.2%; in assay [2], 6.25%; in assay [3], 13.4%; in assay [4], 20.2%; in assay [5], 19.9%; in assay [6], -10%.
For the compound `Cc1ccc(C2SCC(=O)N2c2ccc(-c3ccc(-n4c(-c5ccccc5)nc5ccccc5c4=O)cc3)cc2)cc1` (stereo not given), the growth inhibition is 14% in assay [1]; 6% in assay [2]; 33% in assay [3]; -0.45% in assay [4]; 45.8% in assay [5]; 55.8% in assay [6].
Turning to `C/C(=C/OS(=O)(=O)C(F)(F)F)c1ccccc1`, the growth inhibition is -22.3% in assay [1]; -0.2% in assay [2]; -3.2% in assay [3]; -8.55% in assay [4]; -1.5% in assay [5]; 4.25% in assay [6].
On to `Cc1[nH]c2ccccc2c1C(=O)Cc1ccc(Cl)cc1Cl`, for which the growth inhibition was -3.6% in assay [1]; 31.8% in assay [2]; 32.2% in assay [3]; -4.35% in assay [4]; 23.8% in assay [5]; 33.4% in assay [6].
Turning to `CCCCOc1ccc(Nc2c(C(=O)OCC)cnc3cc4c(cc23)OCO4)cc1`, the growth inhibition in assay [1] was -3.3%; in assay [2], -9%; in assay [3], -0.25%; in assay [4], 8.2%; in assay [5], -3.45%; in assay [6] it was -9.4%.
`CSC1=NNC(c2ccccc2)=C(c2ccccc2)S1`: the growth inhibition in assay [1] was -1.55%; in assay [2], 4.2%; in assay [3] it was 52%; in assay [4], -31.8%; in assay [5], 59.7%; in assay [6] it was 0.45%.
As to `CC(=O)Nc1ccc(OC2=CCN(C)CC2)cc1`, the growth inhibition in assay [1] is 0.75%; in assay [2], -16.1%; in assay [3] it was 8.85%; in assay [4], 12.7%; in assay [5], 11.1%; in assay [6], -64.8%.
With `Cc1ccc2c(c1)CN(C)CO2`, the growth inhibition in assay [1] was -15%; in assay [2], 6.45%; in assay [3] it was 5.6%; in assay [4] it was -51.4%; in assay [5] it was -18.1%; in assay [6], -24.1%.
Take `CC(=O)CC(=O)Nc1cccc(O)c1`: the growth inhibition in assay [1] was -15%; in assay [2] it was -21.8%; in assay [3], -14.9%; in assay [4], 11.8%; in assay [5], -3.85%; in assay [6], -2.85%.
Consider `N#CCCC1(CCC#N)CCCCCCC(CCC#N)(CCC#N)C(O)C1O` (stereo not given), for which the growth inhibition in assay [1] is 10.8%; in assay [2], -12%; in assay [3], -6.45%; in assay [4], 3.15%; in assay [5] it was -15.2%; in assay [6] it was -46.2%.
As for `COc1cc(-c2[nH]ncc2CCCC(=O)Nc2ccccc2[N+](=O)[O-])ccc1O`, the growth inhibition in assay [1] is 20.9%; in assay [2], -2.75%; in assay [3] it was -14.5%; in assay [4] it was 7.8%; in assay [5] it was -2.75%; in assay [6], 18.5%.
`O=C(Cc1nc2ccccc2nc1CC(=O)c1cccnc1)c1cccnc1`: the growth inhibition in assay [1] is 6.45%; in assay [2] it was 18.4%; in assay [3], 16.1%; in assay [4], 23.1%; in assay [5] it was -3.55%; in assay [6], 25.9%.
Consider `COc1ccc2c(c1)[n+]([O-])c(/C(C)=N/NC(=O)c1ccccc1O)c(C)[n+]2[O-]`, for which the growth inhibition in assay [1] was 16.2%; in assay [2] it was -3.9%; in assay [3] it was 9.45%; in assay [4], -106%; in assay [5], -3.35%; in assay [6], 0.7%.
In the case of `O=S(=O)(O)CCc1ccccc1`, the growth inhibition was 1.9% in assay [1]; 9.15% in assay [2]; -10.9% in assay [3]; -7.5% in assay [4]; -21.1% in assay [5]; -26.5% in assay [6].
As for `Nc1nc(CCl)nc(N2CCOCC2)n1`, the growth inhibition in assay [1] was 6.3%; in assay [2], 1.65%; in assay [3] it was 7.7%; in assay [4], 20.4%; in assay [5], 19.4%; in assay [6], -20.2%.
With `CCOC(=O)c1sc(C(=O)OCC)c2c1-c1cccc3cccc-2c13`, the growth inhibition in assay [1] is -35.6%; in assay [2], 13.1%; in assay [3], 4.35%; in assay [4], -48%; in assay [5], 15.1%; in assay [6], -9.95%.
Consider `O=C(N/N=C/c1cccc(F)c1)c1ccncc1`, for which the growth inhibition is 8.4% in assay [1]; 1% in assay [2]; -2.05% in assay [3]; -23.9% in assay [4]; -0.35% in assay [5]; 8.35% in assay [6].
As to `COC(=O)c1nnn(-c2ccc(Cl)cc2C)c1N`, the growth inhibition is -17.8% in assay [1]; -1.95% in assay [2]; 16.7% in assay [3]; 29.7% in assay [4]; -15.6% in assay [5]; 21.2% in assay [6].
For the compound `C[C@@H](CC(=O)O)OC1OC(COC(=O)C(C)(C)C)C(OC(=O)C(C)(C)C)C(OC(=O)C(C)(C)C)C1OC(=O)C(C)(C)C` (stereo not given in full), the growth inhibition in assay [1] is 4.25%; in assay [2], -45.1%; in assay [3], -17.7%; in assay [4], 7%; in assay [5], -15.5%; in assay [6], 85.8% (active).
Consider `Cc1nc(C)c(N2CCN(C(=O)O)CC2)c(=O)[nH]1`, for which the growth inhibition in assay [1] is -23.6%; in assay [2] it was -10.9%; in assay [3], -16%; in assay [4], 9.85%; in assay [5], 5.15%; in assay [6], -58.4%.
